# The full list was thinned out, with hits kept by preference.
# GluA2 TARP mod – modulates AMPAR-stargazin complexes | O88602+P19491 | HEK293 GluA2+stargazin, membrane potential dye (FDSS), glutamate EC50; hits were called plate by plate, in both directions | calls only at 30 µM | 40,000 compounds, 3.5% hits;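 active means any of four per-well response measures lying three or more SD from its plate-wide compound average, in either direction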
# Target sequence (O88602 whole entry, looked up): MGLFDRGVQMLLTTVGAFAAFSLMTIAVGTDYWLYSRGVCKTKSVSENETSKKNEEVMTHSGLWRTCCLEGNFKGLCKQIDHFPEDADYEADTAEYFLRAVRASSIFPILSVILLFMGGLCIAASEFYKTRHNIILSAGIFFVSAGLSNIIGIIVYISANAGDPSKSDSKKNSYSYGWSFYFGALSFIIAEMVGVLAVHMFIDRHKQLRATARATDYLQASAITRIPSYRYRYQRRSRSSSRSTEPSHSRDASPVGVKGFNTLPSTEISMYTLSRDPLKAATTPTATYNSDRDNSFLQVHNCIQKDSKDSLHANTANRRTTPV
# Target sequence (P19491 whole entry, looked up): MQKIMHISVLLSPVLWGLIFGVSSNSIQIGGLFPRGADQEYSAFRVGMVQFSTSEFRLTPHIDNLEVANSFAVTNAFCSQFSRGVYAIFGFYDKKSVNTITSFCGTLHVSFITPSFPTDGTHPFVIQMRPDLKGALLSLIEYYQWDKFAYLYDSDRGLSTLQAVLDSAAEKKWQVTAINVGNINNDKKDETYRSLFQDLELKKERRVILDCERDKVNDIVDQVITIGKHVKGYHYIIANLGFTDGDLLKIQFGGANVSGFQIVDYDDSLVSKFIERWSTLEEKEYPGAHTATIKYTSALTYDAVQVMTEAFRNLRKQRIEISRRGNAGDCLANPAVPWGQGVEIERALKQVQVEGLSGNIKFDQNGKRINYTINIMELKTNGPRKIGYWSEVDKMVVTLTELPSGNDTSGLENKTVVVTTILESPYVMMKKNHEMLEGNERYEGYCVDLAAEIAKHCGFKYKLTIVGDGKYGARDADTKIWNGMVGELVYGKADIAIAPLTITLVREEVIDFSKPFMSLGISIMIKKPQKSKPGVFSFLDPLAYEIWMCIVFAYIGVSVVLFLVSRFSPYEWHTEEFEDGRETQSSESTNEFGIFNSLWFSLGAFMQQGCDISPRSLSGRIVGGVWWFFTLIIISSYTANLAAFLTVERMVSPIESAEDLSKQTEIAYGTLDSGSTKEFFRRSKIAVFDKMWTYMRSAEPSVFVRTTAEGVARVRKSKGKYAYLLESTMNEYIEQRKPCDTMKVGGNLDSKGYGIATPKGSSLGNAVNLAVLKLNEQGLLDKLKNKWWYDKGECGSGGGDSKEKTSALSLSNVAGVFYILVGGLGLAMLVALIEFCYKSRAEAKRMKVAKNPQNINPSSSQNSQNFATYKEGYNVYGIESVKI
# GIRK2 act – Activates human GIRK2-containing potassium channels; 34,000 tested, under 10 active; HEK293 GIRK2/NPY4 cells, thallium flux fluorescence; activation (% efficacy), % for hits at 37.5 µM; P48051;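 active means primary screen hit, no activity in plain HEK293 cells, and in GIRK2-only cells above 5% efficacy rising with concentration; inactive means the rest, including fluorescent compounds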;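 further: efficacy is normalized control-subtracted fluorescence 15 s after thallium addition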
# Starred values were filed as active, the others as inactive; i = inactive; x = no result shown; + = active, no number; ! = not confirmed by another sample.
SMILES,GluA2 TARP mod,GIRK2 act
CC(C(=O)Nc1ccc(Br)cc1)N1C(=O)c2ccccc2S1(=O)=O (stereo unspecified),i,i
O=C(NCc1n[nH]c(=O)c2ccccc12)c1cccc(-n2cnnn2)c1,+,i
CCCc1nnsc1C(=O)N1CCN(Cc2nc(-c3ccc(F)cc3)cs2)CC1,+,i
O=S(=O)(c1cccs1)N1CCN(c2ccc(N3CCCC3)nn2)CC1,+,i
COc1cc(C)c(S(=O)(=O)NCCOc2ccc(-c3ccc(F)cc3)nn2)cc1C,+,i
O=C(Cn1nc(-c2ccco2)c2sc(N3CCCCC3)nc2c1=O)c1ccccc1,i,i
CC(C(=O)Nc1ccc(F)c(F)c1F)N1C(=O)c2ccccc2S1(=O)=O (stereo unspecified),i,x
COc1ccc(F)cc1CN1CCN(c2cc(C)nc3c4c(C)cc(C)nc4nn23)CC1,+,i
Cc1ccc(-c2cc(=O)n(CC(=O)N3CCN(c4ccccc4Cl)CC3)cn2)cc1,i,i
CCOc1ccc(-n2nnnc2SC(C)C(=O)Nc2ccccc2F)cc1 (stereo unspecified),+,x
CN(Cc1nc2ccccc2n1Cc1cccc(Cl)c1)C(=O)c1ccco1,x,i
COc1ccc(N2CC(c3nc4ccccc4n3CC(O)COc3ccccc3C)CC2=O)cc1 (stereo unspecified),i,i
O=C(c1ccc2c(c1)OCCO2)N(CCCn1ccnc1)c1nc2c(F)cccc2s1,i,i
COC(=O)c1ccc2c(=O)n(CCC(=O)N3CCOCC3)c(=S)[nH]c2c1,+,i
COc1cccc(C(CNC(=O)c2cccc([N+](=O)[O-])c2C)N2CCOCC2)c1 (stereo unspecified),+,i
CCOC(=O)CCC(=O)Nc1ccc(C)c(N2CCCCC2=O)c1,i,i
COc1ccc(CNC(=O)Cc2nnc(-c3cccc(Br)c3)o2)c(OC)c1,x,i
COc1ccc(Br)c(C(=O)Nc2cccc(-c3cnc4n3CCC4)c2)c1,i,i
N#Cc1ccsc1NC(=O)CCCS(=O)(=O)c1ccccc1,+,i
COc1ccc(-c2ccc(C)c(NC(=O)Cc3ccc(OC)c(OC)c3)c2)nn1,i,i
CS(=O)(=O)c1ccc2nc(NC(=O)c3ccc(=O)n(Cc4ccc(Cl)cc4)c3)sc2c1,+,i
CCOc1ccc(C(=O)Nc2cccc(-c3cnc4n3CCC4)c2)cc1,+,i
CN1CCc2c(sc(NC(=O)CCCSc3ccc(F)cc3)c2-c2nc3ccccc3s2)C1,i,x
Cc1nn(C2CCS(=O)(=O)C2)c2nc(-c3ccccc3)cc(C(=O)NC(C)c3ccccc3)c12 (stereo unspecified),i,i
O=C(Cc1ccc(NS(=O)(=O)c2cccnc2)cc1)NCC(F)(F)F,i,i
SMILES,GluA2 TARP mod,GIRK2 act
COCCn1c(SCc2ccc(Cl)cc2)nc2cc(C(=O)NC(C)C)ccc2c1=O,i,i
CCOc1ccc(C(=O)Nc2ccc3c(c2)CCCN3C(=O)c2ccccc2)cc1,i,x
Cc1ccc(Nc2cc(C)nc(N3CCN(C(=O)c4ccc5c(c4)OCO5)CC3)n2)cc1,i,x
Cc1nc(NCCCn2ccnc2)nc(NCc2ccco2)c1[N+](=O)[O-],i,i
Cn1c(=O)n(CC(N)=O)c(=O)c2c1nc1n(-c3ccc(F)cc3)c(-c3ccccc3)cn21,i,x
COc1ccc(F)cc1S(=O)(=O)NCC(O)c1ccc(C(F)(F)F)cc1 (stereo unspecified),i,i
COc1ccc(NC(=O)NCC(O)Cc2ccccc2)cc1OC (stereo unspecified),i,i
O=C(NCCc1ccc(F)cc1)Nc1ccc([N+](=O)[O-])cc1,+,x
COc1cc(/C=C/C(=O)N2CCC(C)CC2)ccc1OCc1ccccc1,+!,i
COc1ccccc1NC(=O)CSc1nc(-c2ccccc2)[nH]c1S(=O)(=O)c1ccccc1,+,i
Cc1nc2ccc(NC(=O)c3ccc(S(=O)(=O)C(C)C)cc3)cc2s1,+,x
COc1ccc(/C=C\C(=O)Nc2cc(C3CC3)nn2-c2nc(C(C)C)cc(=O)[nH]2)cc1OC,+,i
CC(=O)OCCN1C(=O)c2cccc3c(N4CCCCC4)ccc(c23)C1=O,+,x
CN(C)CCCNc1nc2ccc([N+](=O)[O-])cc2s1,+,i
CC(=O)COc1ccc(N2CCn3c2nc2c3c(=O)n(C)c(=O)n2C)cc1,i,x
CCc1ccc(-c2cc3c(=O)n(Cc4nc(-c5ccc(OC)cc5OC)no4)ccn3n2)cc1,i,i
COc1ccc(-c2cc(=O)[nH]c(SCc3nc(-c4cc(OC)c(OC)c(OC)c4)oc3C)n2)cc1,x,i
CCOC(=O)c1ccc2nc(NC(=O)c3ccno3)sc2c1,i,i
O=C(/C=C/c1cccs1)NCC1CCN(Cc2ccsc2)CC1,+,i
CC(C)NC(=O)c1ccc(Cn2c(SCC#N)nc3ccccc3c2=O)cc1,i,i
CC(C(=O)Nc1cc(Cl)ccc1O)N1C(=O)c2ccccc2S1(=O)=O (stereo unspecified),+,i
Cc1ccc(N2CCn3c2nn(CC(=O)Nc2cccc(C)c2C)c(=O)c3=O)cc1,i,x
O=C(Nc1nnc(Cc2cccs2)o1)c1ccco1,i,i
CCOc1ccc2ccccc2c1C(=O)NCC(c1ccc(OC)cc1)N1CCOCC1 (stereo unspecified),+,x
CN(C)CCN(C(=O)CCCS(=O)(=O)c1ccc(F)cc1)c1nc2ccccc2s1,i,x
SMILES,GluA2 TARP mod,GIRK2 act
COc1ccccc1-c1cnn2c(NCCc3ccccc3)cc(C)nc12,+,i
COc1ccc(-c2cc(OCC(=O)Nc3ccc(OC)cc3OC)c3ccccc3n2)cc1,i,i
O=C(Nc1cccc(C(F)(F)F)c1)c1ccc(S(=O)(=O)N2CCCC2)o1,i,i
O=C(c1ccccc1)N1CCCc2ccc(NS(=O)(=O)c3ccccc3)cc21,i,x
COc1ccc(C(=O)/C=C/c2ccc(Cl)cc2)c(O)c1,i,x
Cc1ccccc1-c1noc(Cn2c(=O)n(Cc3ccc4c(c3)OCO4)c(=O)c3sccc32)n1,i,i
C=CCN1CC(c2nc3ccccc3n2Cc2ccc(C(C)(C)C)cc2)CC1=O (stereo unspecified),i,x
O=C(NC(c1ccccc1)c1ccccc1)c1ccc(S(=O)(=O)NCc2ccco2)o1,+,i
CC(C)(Oc1ccc(Cl)cc1)C(=O)N1CCC(c2ccsc2)CC1,i,i
C=CCN1CC(c2nc3ccccc3n2Cc2ccc(C(C)C)cc2)CC1=O (stereo unspecified),i,x
COC(=O)c1ccc2occ(-c3oc4ccc(C(=O)OC)cc4c3O)c2c1,+,i
COc1ccc(CC(=O)N2CCN(c3ccc(-c4ccccc4OC)nn3)CC2)cc1OC,i,i
COc1ccc(-c2ccc(=O)n(CCNS(=O)(=O)c3ccc4c(c3)CCCC4)n2)cc1,i,x
CC(O)CNc1nc2c(c(=O)[nH]c(=O)n2C)n1Cc1cccc2ccccc12 (stereo unspecified),i,i
O=C(Cc1cc(-c2ccc(F)cc2F)on1)Nc1ccon1,i,i
Cc1ccnc(SCCn2c(N3CCOCC3)nc3c2c(=O)n(C)c(=O)n3C)n1,+,x
COc1cc(OC)cc(C(=O)NCC(c2cccc3ccccc23)N2CCCC2)c1 (stereo unspecified),i,x
O=C(Cc1ccccc1Br)NC1(c2nc(-c3ccsc3)no2)CCCCC1,i,i

# Bioassay records from PubChem.
